{
  "source": "PubChem BioAssay (NCI)",
  "note": "Compounds without any hit were thinned out: in the full panel of roughly 79,000, 15% have a hit. Unmarked numbers belong to inactive results. The source made the active and inactive calls. Cut-off read from the data, not from the text of the source: active = growth inhibition above about 70%; inactive = the rest.",
  "data": [
    {"assay": "NCI Yeast Anticancer Drug Screen. Data for the rad50 strain (AID 155);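 note: 0% = growth of vehicle-only cultures of the same strain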", "conditions": "S. cerevisiae rad50 strain growth inhibition; at 50.0 µM; stronger effect = higher value", "procedure,_shortened": "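Vehicle-treated cultures provide the reference for the growth inhibition reported for compound-exposed, repair-deficient yeast.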", "values": [
      {"compound": "Clc1cc2n[nH]nc2c(Cl)c1Cl", "growth inhibition": "74.8% (active)"},
      {"compound": "NSc1ccc(N)s1", "growth inhibition": "37%"},
      {"compound": "O=C1C2=C(CCCC2)C(=O)C(Cl)C1Cl", "note": "(stereo not drawn)", "growth inhibition": "97.8% (active)"},
      {"compound": "O=C(COc1ccc2ccccc2c1)NC1c2ccccc2Oc2ccccc21", "growth inhibition": "74.2% (active)"},
      {"compound": "COc1ccc(-c2cc(-c3ccco3)c(C#N)c(=S)n2C2OC(CO)C(O)C(O)C2O)cc1", "note": "(stereo not drawn)", "growth inhibition": "5.1%"},
      {"compound": "Clc1cccc(Cl)c1C(Nc1nncs1)Nc1nncs1", "growth inhibition": "93.2% (active)"},
      {"compound": "COC([C@@H](OC(=O)c1ccccc1)[C@H](OC(=O)c1ccccc1)C(O)COC(=O)c1ccccc1)n1cc(C)c(=O)[nH]c1=O", "note": "(stereo partly drawn)", "growth inhibition": "17.1%"},
      {"compound": "C1=C(c2c(-c3ccccc3)[nH]c3ccccc23)Cc2ccccc21", "growth inhibition": "12.6%"},
      {"compound": "CC12C(=O)OC(=O)C1C1c3ccccc3C2c2ccccc21", "note": "(stereo not drawn)", "growth inhibition": "89.7% (active)"},
      {"compound": "O=C(N/C(=C\\c1ccc(/C=C(\\NC(=O)c2ccccc2)c2nc3ccccc3s2)cc1)c1nc2ccccc2s1)c1ccccc1", "growth inhibition": "85.1% (active)"},
      {"compound": "COS(=O)c1cc(Cl)cc(Cl)c1OC(=O)CSSCC(=O)Oc1c(Cl)cc(Cl)cc1S(=O)OC", "note": "(stereo not drawn)", "growth inhibition": "98.8% (active)"},
      {"compound": "COc1cc2c3c(c4ccc(OC)c(OC)c4c2cc1OC)CN1CCC[C@@H]1C3", "growth inhibition": "92% (active)"},
      {"compound": "N#CSC#CCCC#CSC#N", "growth inhibition": "92.5% (active)"},
      {"compound": "Nc1nc(-c2ccc(Cl)cc2)c(N=Nc2ccc(Br)cc2)s1", "growth inhibition": "97.5% (active)"},
      {"compound": "CC(=O)C(C(C)=O)C1C=CC=CC=C1", "growth inhibition": "97% (active)"},
      {"compound": "CCCCN(C(=O)c1ccccc1)C1CCC(=O)c2[nH]c3ccccc3c21", "note": "(stereo not drawn)", "growth inhibition": "85.5% (active)"},
      {"compound": "S=C(Nc1ccc(Cl)c(Cl)c1)N1c2ccccc2-n2cccc2C1c1cccnc1", "note": "(stereo not drawn)", "growth inhibition": "80.8% (active)"},
      {"compound": "O=C1CCC(Cc2ccc(C(F)(F)F)cc2)C(=O)N1", "note": "(stereo not drawn)", "growth inhibition": "1.65%"},
      {"compound": "Oc1cc(O)c2c(c1)OC(c1ccc(O)c(O)c1)C(OC1(c3cc(O)c(O)c(O)c3)Oc3cc(O)cc(O)c3C(O)C1O)C2", "note": "(stereo not drawn)", "growth inhibition": "-3.85%"},
      {"compound": "Cc1cccc(N=Nc2ccc(O)cc2)c1", "growth inhibition": "99.6% (active)"},
      {"compound": "Cc1c2c(c(C)c3c4c(oc13)CCCC4)C=NCC2", "growth inhibition": "69.7%"},
      {"compound": "CCOC(=O)C(=CCC1NCCc2c1[nH]c1ccccc21)C(=O)OCC", "note": "(stereo not drawn)", "growth inhibition": "91.2% (active)"},
      {"compound": "CCOC(=O)C1=C(c2ccccc2)SC(c2ccccc2)N(C(C)C)C1=O", "note": "(stereo not drawn)", "growth inhibition": "90.3% (active)"},
      {"compound": "CN(C)CCCNc1cc(/C=C/c2ccc([N+](=O)[O-])cc2)nc2ccccc12", "growth inhibition": "80.8% (active)"},
      {"compound": "CC(CN(C)C)C(=O)c1cn(C)c2ccccc12", "note": "(stereo not drawn)", "growth inhibition": "9%"},
      {"compound": "Nc1ccccc1/C=C/c1c[nH]c2ccccc12", "growth inhibition": "91.6% (active)"},
      {"compound": "Cc1c(CNc2ccc(Cl)c(Cl)c2Cl)cnc2nc(N)nc(N)c12", "growth inhibition": "78.5% (active)"},
      {"compound": "O=C(c1cccs1)N(C(=S)N1CCN(c2ccccn2)CC1)c1ccccc1", "growth inhibition": "15.4%"},
      {"compound": "COc1ccccc1/C=C1\\NC(=S)N(/C=C2\\C(=O)Oc3ccccc3C2=O)C1=O", "growth inhibition": "73.2% (active)"},
      {"compound": "Cc1cc(O)c(C)c(C)c1N=Nc1ccccc1", "growth inhibition": "56.4%"},
      {"compound": "O=S1CCS(=O)C1c1ccccc1", "note": "(stereo not drawn)", "growth inhibition": "85.3% (active)"},
      {"compound": "Cc1ccc2nc(-c3ccc(N)cc3)sc2c1", "growth inhibition": "75% (active)"},
      {"compound": "CC1OC(OC2C(Oc3c(-c4ccc(O)c(O)c4O)oc4cc(O)ccc4c3=O)OC(CO)C(O)C2O)C(O)C(O)C1O", "note": "(stereo not drawn)", "growth inhibition": "22.9%"},
      {"compound": "O=C(OCc1ccccc1CN1CCOCC1)c1cccc(Br)c1", "growth inhibition": "43.5%"},
      {"compound": "C=CCOCC(C)OC(=O)C(C)C", "note": "(stereo not drawn)", "growth inhibition": "55.7%"},
      {"compound": "CC(C)(C)OC(=O)N[C@H]1CC2(C=C(Cl)C(=O)C(Cl)=C2)OC1=O", "growth inhibition": "86.5% (active)"},
      {"compound": "CC(Nc1ccc(Cl)c(Cl)c1)c1ccncc1", "note": "(stereo not drawn)", "growth inhibition": "85.8% (active)"},
      {"compound": "COc1ccccc1/C=C(\\NC(=O)c1ccccc1)c1nc2ccccc2[nH]1", "growth inhibition": "97.8% (active)"},
      {"compound": "CCCCCCC(O)(CCCCCC)CCCCCC", "growth inhibition": "83.3% (active)"}
    ]},
    {"assay": "NCI Yeast Anticancer Drug Screen. Data for the mec2-1 strain (AID 157)", "conditions": "S. cerevisiae mec2-1 strain, at 5.0 µM (retest, dose inferred, filed as 0.5), stronger effect = higher value", "procedure,_shortened": "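Compounds were applied to mec2-1 yeast cells. Their growth was then compared with that of vehicle-treated cultures to give growth inhibition.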", "values": [
      {"compound": "Clc1cc2n[nH]nc2c(Cl)c1Cl", "growth inhibition": "6%"},
      {"compound": "NSc1ccc(N)s1", "growth inhibition": "6%"},
      {"compound": "O=C1C2=C(CCCC2)C(=O)C(Cl)C1Cl", "note": "(stereo not drawn)", "growth inhibition": "32%"},
      {"compound": "O=C(COc1ccc2ccccc2c1)NC1c2ccccc2Oc2ccccc21", "growth inhibition": "91% (active)"},
      {"compound": "COc1ccc(-c2cc(-c3ccco3)c(C#N)c(=S)n2C2OC(CO)C(O)C(O)C2O)cc1", "note": "(stereo not drawn)", "growth inhibition": "3%"},
      {"compound": "Clc1cccc(Cl)c1C(Nc1nncs1)Nc1nncs1", "growth inhibition": "-9%"},
      {"compound": "COC([C@@H](OC(=O)c1ccccc1)[C@H](OC(=O)c1ccccc1)C(O)COC(=O)c1ccccc1)n1cc(C)c(=O)[nH]c1=O", "note": "(stereo partly drawn)", "growth inhibition": "-8%"},
      {"compound": "C1=C(c2c(-c3ccccc3)[nH]c3ccccc23)Cc2ccccc21", "growth inhibition": "0%"},
      {"compound": "CC12C(=O)OC(=O)C1C1c3ccccc3C2c2ccccc21", "note": "(stereo not drawn)", "growth inhibition": "82% (active)"},
      {"compound": "O=C(N/C(=C\\c1ccc(/C=C(\\NC(=O)c2ccccc2)c2nc3ccccc3s2)cc1)c1nc2ccccc2s1)c1ccccc1", "growth inhibition": "32%"},
      {"compound": "COS(=O)c1cc(Cl)cc(Cl)c1OC(=O)CSSCC(=O)Oc1c(Cl)cc(Cl)cc1S(=O)OC", "note": "(stereo not drawn)", "growth inhibition": "85% (active)"},
      {"compound": "COc1cc2c3c(c4ccc(OC)c(OC)c4c2cc1OC)CN1CCC[C@@H]1C3", "growth inhibition": "8%"},
      {"compound": "N#CSC#CCCC#CSC#N", "growth inhibition": "43%"},
      {"compound": "Nc1nc(-c2ccc(Cl)cc2)c(N=Nc2ccc(Br)cc2)s1", "growth inhibition": "-20%"},
      {"compound": "CC(=O)C(C(C)=O)C1C=CC=CC=C1", "growth inhibition": "-42%"},
      {"compound": "CCCCN(C(=O)c1ccccc1)C1CCC(=O)c2[nH]c3ccccc3c21", "note": "(stereo not drawn)", "growth inhibition": "-15%"},
      {"compound": "S=C(Nc1ccc(Cl)c(Cl)c1)N1c2ccccc2-n2cccc2C1c1cccnc1", "note": "(stereo not drawn)", "growth inhibition": "46%"},
      {"compound": "O=C1CCC(Cc2ccc(C(F)(F)F)cc2)C(=O)N1", "note": "(stereo not drawn)", "growth inhibition": "-1%"},
      {"compound": "Oc1cc(O)c2c(c1)OC(c1ccc(O)c(O)c1)C(OC1(c3cc(O)c(O)c(O)c3)Oc3cc(O)cc(O)c3C(O)C1O)C2", "note": "(stereo not drawn)", "growth inhibition": "-5%"},
      {"compound": "Cc1cccc(N=Nc2ccc(O)cc2)c1", "growth inhibition": "-58%"},
      {"compound": "Cc1c2c(c(C)c3c4c(oc13)CCCC4)C=NCC2", "growth inhibition": "3%"},
      {"compound": "CCOC(=O)C(=CCC1NCCc2c1[nH]c1ccccc21)C(=O)OCC", "note": "(stereo not drawn)", "growth inhibition": "29%"},
      {"compound": "CCOC(=O)C1=C(c2ccccc2)SC(c2ccccc2)N(C(C)C)C1=O", "note": "(stereo not drawn)", "growth inhibition": "13%"},
      {"compound": "CN(C)CCCNc1cc(/C=C/c2ccc([N+](=O)[O-])cc2)nc2ccccc12", "growth inhibition": "-3%"},
      {"compound": "CC(CN(C)C)C(=O)c1cn(C)c2ccccc12", "note": "(stereo not drawn)", "growth inhibition": "5%"},
      {"compound": "Nc1ccccc1/C=C/c1c[nH]c2ccccc12", "growth inhibition": "4%"},
      {"compound": "Cc1c(CNc2ccc(Cl)c(Cl)c2Cl)cnc2nc(N)nc(N)c12", "growth inhibition": "27%"},
      {"compound": "O=C(c1cccs1)N(C(=S)N1CCN(c2ccccn2)CC1)c1ccccc1", "growth inhibition": "-8%"},
      {"compound": "COc1ccccc1/C=C1\\NC(=S)N(/C=C2\\C(=O)Oc3ccccc3C2=O)C1=O", "growth inhibition": "-7%"},
      {"compound": "Cc1cc(O)c(C)c(C)c1N=Nc1ccccc1", "growth inhibition": "-52%"},
      {"compound": "O=S1CCS(=O)C1c1ccccc1", "note": "(stereo not drawn)", "growth inhibition": "-6%"},
      {"compound": "Cc1ccc2nc(-c3ccc(N)cc3)sc2c1", "growth inhibition": "-2%"},
      {"compound": "CC1OC(OC2C(Oc3c(-c4ccc(O)c(O)c4O)oc4cc(O)ccc4c3=O)OC(CO)C(O)C2O)C(O)C(O)C1O", "note": "(stereo not drawn)", "growth inhibition": "-5%"},
      {"compound": "O=C(OCc1ccccc1CN1CCOCC1)c1cccc(Br)c1", "growth inhibition": "-4%"},
      {"compound": "C=CCOCC(C)OC(=O)C(C)C", "note": "(stereo not drawn)", "growth inhibition": "-46%"},
      {"compound": "CC(C)(C)OC(=O)N[C@H]1CC2(C=C(Cl)C(=O)C(Cl)=C2)OC1=O", "growth inhibition": "16%"},
      {"compound": "CC(Nc1ccc(Cl)c(Cl)c1)c1ccncc1", "note": "(stereo not drawn)", "growth inhibition": "-36%"},
      {"compound": "COc1ccccc1/C=C(\\NC(=O)c1ccccc1)c1nc2ccccc2[nH]1", "growth inhibition": "30%"},
      {"compound": "CCCCCCC(O)(CCCCCC)CCCCCC", "growth inhibition": "-3%"}
    ]}
  ]
}
